12-hLO inh: inhibitors of human 12-lipoxygenase (ALOX12); P18054; purified 12-hLO, xylenol orange hydroperoxide absorbance; Potency, µM (top dose mostly 57.1 µM), without a hit: at the highest dose activity change, negative = inhibition, hits mostly inhibitors; 150,000 compounds, 0.12% hits; AID 1452; also: potency is read from the fitted curve at half-maximal effect; nearly all actives have a fitted effect of over 55% in size
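Hydroperoxide formation by human 12-lipoxygenase from 40 uM arachidonic acid was followed colorimetrically via ferric-xylenol orange complex, using the 573/405 nm absorbance ratio. Enzyme concentration was 150 nM, with 30 min reaction at room temperature.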
IMPase Li inh: cell-permeable IMPase inhibitors with lithium potentiation. 210,000 compounds, 0.35% hits. CHO-M1 cells, IP1 TR-FRET (IP-One), carbachol + lithium. Potency, µM (highest dose often 59.4 µM), for inactives: at the top dose activity, negative = IMPase inhibition, most hits filed as inhibitors. AID 1457;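 also: IP1 builds up when IMPase is blocked and the TR-FRET signal falls; potency is read from the fitted curve at half-maximal effect; plate controls were basal vehicle for no effect and high inhibitor control for full effect; nearly all actives have a fitted effect of over 50% in size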
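CHO cells stably expressing M1 receptor (2000/well) were cultured 16–30 h, then exposed to compounds with a small lithium addition for 30 min at 37C. IP1 was measured by TR-FRET competition; AC50 from Hill fits.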
PNC inhibitor: perinucleolar compartment assembly inhibition. PC3M PTB-GFP, PNC prevalence imaging, 16 h; active compounds read low. activity change (PNC), negative = inhibition, % at 10 µM. 140,000 compounds, 3.1% hits. AID 2417;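 active = readout at or below -70, meaning at least 70% loss of cells showing the perinucleolar compartment, a nuclear body marking cancer cells; inconclusive = readout between -30 and a set limit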;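 also: plate controls were DMSO wells for no effect and camptothecin positive control wells for full effect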
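PC3M cells stably expressing PTB-GFP, 750–1000 cells/well, treated 16 h at 37 °C with compound (23 nl of library stock), in duplicate. After paraformaldehyde fixation and Hoechst stain, imaged at 20x; PNC prevalence scored by image analysis.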
IMPase cell inh: membrane-permeable compound that blocks inositol monophosphatase. AID 901. 120,000 tested, under 10 active. P97697. CHO-M1 cells, IP1 accumulation, HTRF TR-FRET ratio. inhibition (IP1 accumulation), % at 46.1 µM; active = well fitted curve in the direction sought with a large enough effect in the signal ratio, not every such curve was filed as active; inconclusive = small, poorly fitted or top-dose-only effect, or a change in a side signal; inactive = no such curve, though single readings can be large or run the other way; the % refers to the signal ratio;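 also: cells stimulated with carbachol in lithium chloride buffer; plate controls were DMSO basal wells for no effect and reference inhibitor wells for full effect; higher means more IMPase inhibition seen as more IP1 and lower FRET ratio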
Target sequence (P97697 whole entry, looked up): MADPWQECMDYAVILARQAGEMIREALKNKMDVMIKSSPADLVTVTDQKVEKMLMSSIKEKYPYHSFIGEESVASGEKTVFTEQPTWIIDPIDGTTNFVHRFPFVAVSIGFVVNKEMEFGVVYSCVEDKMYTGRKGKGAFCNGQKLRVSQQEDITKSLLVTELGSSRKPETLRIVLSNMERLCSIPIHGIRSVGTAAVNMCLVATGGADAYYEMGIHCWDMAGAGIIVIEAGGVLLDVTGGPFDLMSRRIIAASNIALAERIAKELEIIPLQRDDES
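Measured: the HTRF emission ratio (665/620 nm) plus the 620 nm donor channel, each fitted to the Hill equation to give AC50. Cells were CHO-M1 given compounds up to 46 uM and a 30 min carbachol stimulation at 37C.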
ALOX15B inhib: 15-hLO-2 (ALOX15B) enzyme inhibition. purified 15hLO-2, xylenol orange hydroperoxide absorbance. Potency, µM (series often up to 57.1 µM), inactives show at the highest dose activity change, negative = inhibition, usual class: inhibitors. 110,000 compounds, 0.56% hits. AID 881; also: potency is read from the fitted curve at half-maximal effect; nearly all actives have a fitted effect of over 60% in size
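Screening format was qHTS against 50 nM purified 15hLO-2 in Hepes pH 7.5 with detergent. Activity follows hydroperoxide formation from 45 uM arachidonic acid, measured as 573:405 nm absorbance ratio of the ferric-xylenol orange complex.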
HPGD block: HPGD (human) dehydrogenase inhibition. P15428. Potency, µM, inactives show at the highest dose activity change, negative = inhibition, usual class: inhibitors. AID 894. 150,000 compounds, 4.3% hits. purified HPGD, NADH fluorescence kinetic, PGE2 substrate; active = well fitted inhibition curve with a large enough effect, not every such curve was filed as active; inconclusive = small, poorly fitted or top-dose-only effect, or another doubt; inactive = no such curve, though single readings can be large or run the other way; also: potency is read from the fitted curve at half-maximal effect
Target sequence (P15428 whole entry, looked up): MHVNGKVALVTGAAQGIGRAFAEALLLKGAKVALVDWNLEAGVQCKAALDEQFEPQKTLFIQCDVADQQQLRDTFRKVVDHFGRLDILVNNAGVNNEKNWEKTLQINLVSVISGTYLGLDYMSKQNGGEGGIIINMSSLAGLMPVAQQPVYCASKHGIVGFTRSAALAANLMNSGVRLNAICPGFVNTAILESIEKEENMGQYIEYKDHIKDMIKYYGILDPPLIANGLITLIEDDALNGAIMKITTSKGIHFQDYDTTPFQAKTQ
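NADH formation kinetics: reaction with 30 uM PGE2 and 1 mM NAD+ (final), 20 nM enzyme, Tris-HCl pH 8 with Tween 20, after 15 min compound preincubation at room temperature. Fluorescence change, last versus first of five reads.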
Starred values were filed as active, the others as inactive; ? = inconclusive; · = not tested or not shown; ! = not confirmed by another sample; [ ] = remark or other dose. Hits are enriched below; roughly 5.3% of the tested compounds scored in any of these assays. Unless noted, calls follow the shape of the dose curve; as a rule, active = well fitted curve in the direction sought with a large enough effect; inconclusive = small, poorly fitted or top-dose-only effect, or another doubt; inactive = no such curve, though single readings can be large; an effect the other way counts as inactive or inconclusive. Unless noted, % is scaled to controls: 0 for no effect and ±100 for the full control effect.

SMILES	12-hLO inh	IMPase Li inh	PNC inhibitor	IMPase cell inh	ALOX15B inhib	HPGD block
O=C1CN=C(c2ccccc2)c2cc([N+](=O)[O-])ccc2N1	1%[0.00818 µM]	8%	·	·	11%[0.0915 µM]	25µM*
N#CSCC(=O)N1c2ccccc2CCc2ccccc21	-3%	11%	?	·	·	18µM*
COC(=O)c1ccccc1N=Cc1c(O)[nH]c(=S)[nH]c1=O	·	11µM*	·	·	·	·
CCN(CC)C(=O)N[C@H]1C[C@H]2c3cccc4[nH]cc(c34)C[C@@H]2N(C)C1	5%	·	·	8	12%	·
CC(=O)[O-].CC(=O)[O-].CC(=O)[O-].[Cr+3]	4%	-11%	·	·	6%	-7%
CC1=NN(c2ccccc2)C(=O)/C1=C/c1c(O)[nH]c(=S)[nH]c1=O	-16%	-4%[38.3 µM]	31	7	-20%	20µM*
CCN(CC)C(=O)c1ccc(NC(=O)CCCSc2ccccc2)cc1	·	2%	·	·	·	·
COc1ccc(C2=NCC(=O)N(CC(=O)NCc3ccco3)c3sc4c(c32)CCCC4)cc1	-10%	0%[38.3 µM]	10	-2	-18%	-6%
CN1C(=O)C(=Cc2ccccc2Oc2ccc(Cl)c(F)c2)C(=O)N(C)C1=O	-1%	-4%[38.3 µM]	32	-7	-19%	11µM*
COc1ccc(OP(=O)(Nc2ccccc2)Nc2ccccc2)cc1	7%	16%[38.3 µM]	40	-3	-6%	14µM*
COc1cc2c3cc1Oc1cc(ccc1O)C[C@@H]1c4c(cc(OC)c(O)c4Oc4ccc(cc4)C[C@H]3N(C)CC2)CCN1C	-2%	6%	-97*	·	·	-10%
O=c1[nH]c(=O)n(Cc2ccco2)c(O)c1C=NCc1ccco1	-14%	3%[38.3 µM]	27	-9	10%	28µM*
c1nc[nH]n1	0%	-2%	·	·	-13%	1%
O=C(O)CBr	1%	11%	·	·	-14%	-3%
Cc1cc(C=C2C(=O)NC(=O)NC2=O)c(C)n1-c1ccc2c(c1)OCO2	-5%	14%	-20	9	·	-10%
ClCc1ccccc1	-1%	-7%	·	·	-3%	-6%
C[N+]1(C)CCc2cc3c(cc2[C@@H]1[C@@H]1OC(=O)c2c1ccc1c2OCO1)OCO3	-4%	·	·	6	7%	·
CC[C@H](CO)NC(=O)[C@@H]1C=C2c3cccc4c3c(cn4C)C[C@@H]2N(C)C1	-5%	·	·	0	-8%	·
Cc1cccc(N2C(=O)NC(=O)/C(=C\c3ccc4c(c3)CCCN4Cc3ccccc3)C2=O)c1	-2%	1%	-2	·	·	7.1µM*
NC[C@H](O)c1cc(O)c(O)cc1F	2%	·	·	2	-6%	·
N#CC(C#N)=Cc1ccc(O)c(O)c1	?	35%	·	?	13µM*	32µM*
N#CC(=Cc1ccc(O)c(O)c1)C(N)=S	·	42%	·	·	·	28µM*
Cc1csc(NC(=O)C2CCCN(S(=O)(=O)c3ccc4c(c3)oc(=O)n4C)C2)n1 (configuration not stated)	-7%	3%[38.3 µM]	-10	10	11%	8.9µM*
COc1ccccc1OCC#CCN1CCCCCC1	·	18%	·	·	·	·
Cc1cc(C=C2C(=O)N(C)C(=S)N(C)C2=O)c(C)n1-c1cccnc1	-11%	8%	10	·	·	10µM*
SMILES	12-hLO inh	IMPase Li inh	PNC inhibitor	IMPase cell inh	ALOX15B inhib	HPGD block
O=C1NC(=O)N(Cc2cccs2)C(=O)/C1=C/c1ccc(N2CCOCC2)cc1	·	0%	·	·	·	·
CCC(=NCCC(c1ccccc1)c1ccccc1)c1c(O)[nH]c(=O)[nH]c1=O	-2%	12%	-96*	·	·	-12%
CC(C)(C)C(=O)c1cn(CC(=O)NCc2ccco2)c2ccccc12	·	6%	·	·	·	·
COc1cc2c(cc1OC)-c1c(OC)c(OC)c(OC)c3ccnc(c13)C2=O	-1%	22%	-101*	·	·	?
CC(C)[C@H](CO)Nc1nc(Nc2cccc(Cl)c2)c2ncn(C(C)C)c2n1	-10%	16%	·	1	25%	-19%
O=c1[nH]c(=O)n(Cc2ccco2)c(O)c1C=NCCN1CCOCC1	-2%	6%[38.3 µM]	15	-2	0%	-12%
Cc1nccc2c1[nH]c1ccccc12	-5%	-5%	·	-5	33%	?
COc1ccc(/C=C2/C(=O)NC(=O)N(c3ccc(C)c(C)c3)C2=O)cc1CN1C(=O)c2ccccc2C1=O	-22%	26%	-15	-5	·	10µM*
CN(C)C1C(=O)C(C(N)=O)=C(O)[C@@]2(O)C(=O)C3=C(O)c4c(O)cccc4[C@@](C)(O)C3[C@H](O)C12 (some centres not stated)	·	3.2µM*	·	·	·	?
COC(=O)c1ccccc1N	4%	6%	·	·	-11%	-17%
CCN(CC)c1ccc(/C=C2/C(=O)NC(=O)N(CC3CCCO3)C2=O)cc1 (configuration not stated)	-4%	11%[38.3 µM]	59	-4	-9%	35µM*
Oc1cc(Cl)c(Cl)c(Cl)c1Cl	0%	7%	·	·	-10%	?
CCOc1c(Cl)cc(CNc2ccc(S(N)(=O)=O)cc2)cc1OC	-5%	14%	-27	·	·	25µM*

Assay outcomes (PubChem BioAssay)
